Experimental findings from PubChem BioAssay AID504652 (National Center for Advancing Translational Sciences (NCATS), 2011) are described below.

Screen size: about 360,000 compounds; about 11,000 (3.1%) were called active. Many of the other results were omitted from the sample, so actives are more common in it than they were. A number with no mark means an inactive call. No stated cut-off is given here; in the data, active means activity change below about -30%; inactive means the rest.
On the % scale 0 is the no-effect control and ±100 the full control effect.

D(1A) dopamine receptor (Homo sapiens), sequence (P21728 whole entry, looked up): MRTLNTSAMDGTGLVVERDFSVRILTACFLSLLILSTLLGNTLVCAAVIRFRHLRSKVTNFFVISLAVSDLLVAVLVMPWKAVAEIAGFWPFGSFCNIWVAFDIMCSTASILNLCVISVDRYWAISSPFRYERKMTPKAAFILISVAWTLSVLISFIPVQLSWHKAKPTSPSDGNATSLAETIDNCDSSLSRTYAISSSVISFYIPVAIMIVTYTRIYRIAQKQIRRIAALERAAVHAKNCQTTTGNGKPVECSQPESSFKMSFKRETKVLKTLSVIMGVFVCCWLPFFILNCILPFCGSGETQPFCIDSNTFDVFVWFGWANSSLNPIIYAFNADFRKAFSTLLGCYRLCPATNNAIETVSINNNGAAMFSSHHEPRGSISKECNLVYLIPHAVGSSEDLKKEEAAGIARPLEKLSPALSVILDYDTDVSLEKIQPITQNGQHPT

The experiment has as its target D(1A) dopamine receptor (Homo sapiens) (UniProt P21728). The experiment can be described thus: Antagonist of Human D 1 Dopamine Receptor: qHTS. Conditions: HEK293 TREx D1 cells, calcium flux, dopamine EC80; at 10 µM; hits give low values. Summed up:
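Cells carrying a force-coupled, tetracycline-inducible human D1 receptor report calcium flux. Each well gets a 10 s baseline, compound with 180 s monitoring, then an EC80 dopamine stimulus with a second 180 s kinetic read.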
Regarding `O=C(CSc1nccn1Cc1ccc(F)cc1)NCc1ccccc1`, the activity change, negative = inhibition is 9.06%.

As to `O=C(Nc1ccc(S(=O)(=O)NCC2CCCO2)cc1)c1ccc(F)cc1` (stereo unspecified), the activity change, negative = inhibition is -29.6%.

Take `Cc1ccc(S(=O)(=O)N2CCN(C)CC2)cc1`: the activity change, negative = inhibition was 0.986%.

On to `O=C(Nc1ccc(Oc2ccccc2)cc1)C1CCN(S(=O)(=O)c2ccc(Cl)cc2)CC1`, for which the activity change, negative = inhibition was -14.4%.

Consider `O=C(Nc1ccc(C(=O)OCc2cc(=O)n3nc(C4CC4)sc3n2)cc1)c1ccc(F)cc1`, for which the activity change, negative = inhibition was 4.99%.

In the case of `CCCCN1C(=O)C(C)=C(C)C1OCCc1ccc(OC)c(OC)c1` (stereo unspecified), the activity change, negative = inhibition is 2.6%.

Take `CCOC(=O)CSC1=Nc2ccccc2C2=NC(CCC(=O)NCc3ccc(F)cc3)C(=O)N12` (stereo unspecified): the activity change, negative = inhibition is 7.77%.

On to `COc1ccc(CNc2nc(-c3ccc(Cl)cc3)nn2C(=O)c2ccccc2)cc1`, for which the activity change, negative = inhibition is -0.876%.

`CCc1cccc(-n2nnc(-c3nsc(NC(=O)c4ccc(C)cc4)n3)c2C)c1`: the activity change, negative = inhibition was 16.6%.

For the compound `CCN(CC)CCN(C(=O)c1ccc(N2C(=O)CCC2=O)cc1)c1nc2cc3c(cc2s1)OCO3`, the activity change, negative = inhibition is 6.3%.

For the compound `Cc1nn2c(=O)cc(COC(=O)c3ccccc3NC(=O)COc3ccccc3C)nc2s1`, the activity change, negative = inhibition is -3.25%.

`CNc1nnc(-c2ccco2)s1`: the activity change, negative = inhibition was -6.48%.

With `O=S(=O)(NC1CCN(S(=O)(=O)c2ccc3c(c2)OCCO3)CC1)c1c(F)cccc1F`, the activity change, negative = inhibition is -30.3% (active).

Turning to `COc1ccc(-c2nnc(SCC(=O)Nc3ccc(C(C)C)cc3)nc2-c2ccc(OC)c(OC)c2)cc1OC`, the activity change, negative = inhibition is -19.7%.

Turning to `COc1ccc(OC)c(CNC(=O)CN2C(=O)CCn3nc(-c4cn(C)c5ccccc45)cc32)c1`, the activity change, negative = inhibition is 9.51%.

In the case of `COc1ccc(O)c(C(=O)c2cnc3onc(C(C)C)c3c2)c1`, the activity change, negative = inhibition is -33.3% (active).

For the compound `Cc1ccc(NC(=O)C(C)OC(=O)Cc2c[nH]c3ccccc23)cc1S(=O)(=O)N1CCOCC1` (stereo unspecified), the activity change, negative = inhibition was -47.8% (active).

For `O=C(c1ccccc1F)N1CCC(c2nc3c(nnn3Cc3cccc(F)c3)c(=O)[nH]2)CC1`, the activity change, negative = inhibition was 0.447%.

Consider `CSc1ncc(C(=O)NCc2ccccc2Cl)c(C(F)(F)F)n1`, for which the activity change, negative = inhibition was 2.06%.

For the compound `CCc1ccc(NC(=O)c2cc3c(=O)n(Cc4cccnc4)ccc3nc2C)cc1`, the activity change, negative = inhibition is -4.72%.

Turning to `Cc1ccc(SCC(=O)Nc2ccc3oc(-c4ccccc4F)nc3c2)cc1`, the activity change, negative = inhibition was -5.46%.

For `COc1cc(CN(C(=O)c2ccccc2Br)c2ccccn2)cc(OC)c1OC`, the activity change, negative = inhibition was -66.6% (active).

Turning to `Cc1ccc(NC(=O)Nc2sc3nc4n(c(=O)c3c2C)CCC(C)CC4)c(Cl)c1` (stereo unspecified), the activity change, negative = inhibition was 10.9%.

With `O=C(CCCc1ccccc1)NCc1ccccc1`, the activity change, negative = inhibition is -7.61%.

On to `COc1cc(NC(=O)Cn2nc(-c3ccc(C)c(C)c3)ccc2=O)cc(OC)c1`, for which the activity change, negative = inhibition was -2.73%.

`COc1ccccc1CNS(=O)(=O)c1cc(Br)cc2c1N(C(C)=O)C(C)C2` (stereo unspecified): the activity change, negative = inhibition was 7.16%.

In the case of `CCOC(=O)c1c(C)oc2ccc(N(C(=O)c3ccncc3)S(=O)(=O)c3ccc(CC)cc3)cc12`, the activity change, negative = inhibition was -12.9%.

As for `Cc1ccccc1NC(=O)CN1C(=O)C(C)(C)c2ccccc21`, the activity change, negative = inhibition is 10.3%.

`Cc1cc(Nc2ccccc2)n(C(=O)c2ccc(N)cc2)n1`: the activity change, negative = inhibition is -35.8% (active).

With `CCC(=O)N1CCc2cc(Br)cc(S(=O)(=O)NCc3ccc(Cl)cc3)c21`, the activity change, negative = inhibition is 4.98%.

Take `CC(=O)N1CCCc2cc(S(=O)(=O)Nc3ccc(Cl)cc3F)ccc21`: the activity change, negative = inhibition was -13.2%.

For `COc1ccccc1NC(=O)/C=C/C(N)=O`, the activity change, negative = inhibition was 19.1%.

With `CCOc1cc(C2C(C(=O)OC)=C(C)NC3=C2C(=O)c2ccccc23)ccc1O` (stereo unspecified), the activity change, negative = inhibition is -1.02%.

In the case of `CSCCC(NC(=O)c1ccccc1)C(=O)N1CCCCCCC1` (stereo unspecified), the activity change, negative = inhibition was -32.7% (active).

`O=C(CCS(=O)(=O)c1ccc2c(c1)NC(=O)CO2)Nc1cccc(C(F)(F)F)c1`: the activity change, negative = inhibition is 1.28%.

As for `CC(=O)Nc1cc(C(=O)NCc2ccc(F)cc2)ccc1Sc1ccc(F)cc1`, the activity change, negative = inhibition is 3.13%.

In the case of `CCCCOC(=O)c1[nH]c(C)c(C(=O)OC)c1C`, the activity change, negative = inhibition is -0.924%.

Take `CC(=O)N1CCCc2cc(S(=O)(=O)N3CCC(C(=O)NCc4ccc(F)cc4)CC3)ccc21`: the activity change, negative = inhibition is -2.54%.

Consider `COCCNC(=O)c1snc2ccc(Cl)cc12`, for which the activity change, negative = inhibition was -34.4% (active).

As to `O=C(CCC(=O)N1CCCC1)Nc1ccc([N+](=O)[O-])cc1`, the activity change, negative = inhibition is 15.5%.

On to `O=C(NCc1ccc(F)cc1)c1ccc(Cn2c(SCc3ccc(F)cc3)nc3cccnc32)cc1`, for which the activity change, negative = inhibition was -10.7%.

As to `COc1cccc(C(=O)NC2=NC(c3ccc(N(C)C)cc3)CC(=O)N2)c1` (stereo unspecified), the activity change, negative = inhibition was -6.47%.

As for `Cc1cc(OCCN2CCCC2)ccc1C(C)C`, the activity change, negative = inhibition is -30% (active).

Consider `CCN1CCN(Cc2c(O)ccc3c(=O)c(-c4ccc(OC)c(OC)c4)c(C(F)(F)F)oc23)CC1`, for which the activity change, negative = inhibition is 10.8%.

Take `O=C(Nc1nnc(COc2ccccc2)s1)Nc1ccccc1F`: the activity change, negative = inhibition is -5.26%.

For the compound `CCS(=O)(=O)c1nc(S(=O)(=O)c2ccc(C)cc2)c(NCc2ccc(Cl)cc2)s1`, the activity change, negative = inhibition is -4.62%.

With `COc1cccc(N2CCN(C(=O)C3CCCN(S(=O)(=O)c4cnc[nH]4)C3)CC2)c1` (stereo unspecified), the activity change, negative = inhibition is -10%.

Take `CCc1cccc(NC(=O)Cn2nc(CC)n3c(cc4cc(C)ccc43)c2=O)c1`: the activity change, negative = inhibition is 4.91%.

In the case of `Cc1noc(C)c1-c1ccc2ncnc(NCc3ccc(F)c(F)c3)c2c1`, the activity change, negative = inhibition was -25.4%.

Consider `CC(C)N(Cc1nnc(-c2ccc(Cl)cc2)o1)C(=O)C1=COCCO1`, for which the activity change, negative = inhibition is 2.43%.

On to `COC(=O)c1cc(NC(=O)c2cnc(SC)nc2-c2ccccc2)cc(C(=O)OC)c1`, for which the activity change, negative = inhibition was -16.6%.

Take `O=C(CSc1ncc(CO)n1Cc1ccc(Cl)cc1)NCc1ccc(F)cc1`: the activity change, negative = inhibition was -8.7%.

Consider `O=C(O)c1cc(S(=O)(=O)N(Cc2ccccc2)c2ccccc2)ccc1Cl`, for which the activity change, negative = inhibition is 11.6%.

On to `C[C@@H](NC(=O)OC(C)(C)C)c1nnc(S(=O)(=O)Cc2ccccc2)o1`, for which the activity change, negative = inhibition is -33% (active).

As to `COc1cccc(CNC(=O)C(=O)NCC(c2cccs2)S(=O)(=O)c2ccccc2)c1` (stereo unspecified), the activity change, negative = inhibition was 10.2%.

As to `Cc1ccc(CNC(=O)COc2ccc3c(c2)CCC3)cc1`, the activity change, negative = inhibition was 0.495%.

For `CCOC(=O)C1CCC(CN(Cc2ccc(OC)cc2)S(=O)(=O)c2ccc(F)c(C(=O)Nc3cc(C)ccc3C)c2)CC1` (stereo unspecified), the activity change, negative = inhibition is 15.6%.

As to `CN1CC(c2ccccc2)C2(COc3ccccc3C2=O)C12C(=O)Nc1ccccc12` (stereo unspecified), the activity change, negative = inhibition was -39.3% (active).

For `CCOCCCNC(=O)c1ccc2nc(CCc3ccccc3)oc2c1`, the activity change, negative = inhibition was -1.1%.

For the compound `CCOC(=O)C1CCCN(C(=O)Cn2ncc3c(C)n(Cc4ccc(F)cc4)c(C)c3c2=O)C1` (stereo unspecified), the activity change, negative = inhibition is -36.8% (active).

Take `COc1ccc(-c2noc(CCC(=O)N(C)c3ccccc3C)n2)cc1`: the activity change, negative = inhibition is -13%.

As to `CCCCc1ccc(NC(=O)NCc2cccnc2)cc1`, the activity change, negative = inhibition was 19%.

As for `COc1ccc(Nc2ncnc3sc(C)cc23)cc1`, the activity change, negative = inhibition was -13.7%.

For `COc1ccc(-c2nc(C)c(CCNC(=O)c3ccc(C(F)(F)F)cc3)s2)cc1OC`, the activity change, negative = inhibition is -4.09%.

With `CCc1ccc(NC(=O)N2CCN(C(=O)c3nsc4ccccc34)CC2)cc1`, the activity change, negative = inhibition was -22.5%.

Turning to `CCOc1cc(/C=N/O)ccc1OCc1ccccc1F`, the activity change, negative = inhibition is 0.806%.

In the case of `CCOc1ccc(-n2c(C)nc3c(cnn3-c3ccc(C)cc3)c2=O)cc1`, the activity change, negative = inhibition is 10.9%.

As for `CCCOc1ccc(/C(O)=C2/C(=O)C(=O)N(CCN(C)C)C2c2ccc(OC)c(OC)c2)cc1` (stereo unspecified), the activity change, negative = inhibition is -33.3% (active).

Regarding `CCOC(=O)c1ccc2c(c1)N(Cc1cccc(OC)c1)C(=O)c1ccccc1S2(=O)=O`, the activity change, negative = inhibition was 4.54%.

Regarding `NC(=O)C1CCN(C(=O)c2cccc(NC(=O)c3nsc4ccccc34)c2)CC1`, the activity change, negative = inhibition is 7.53%.

Consider `COCCNC(=O)c1onc(CSc2cccc(C)c2)c1C(=O)O`, for which the activity change, negative = inhibition was 2.03%.

On to `O=C(CSc1nnc(-c2cccs2)n1Cc1ccco1)c1ccc2c(c1)OCO2`, for which the activity change, negative = inhibition is -31.7% (active).

For the compound `Fc1ccc2[nH]c3c(N4CCN(Cc5ccc6c(c5)OCO6)CC4)ncnc3c2c1`, the activity change, negative = inhibition was -7.57%.

As to `Cc1ccc2nc(/C(C#N)=C/c3ccccc3F)[nH]c2c1`, the activity change, negative = inhibition is 2.38%.

With `O=C(CSc1nccn1C1CCCC1)Nc1cc(C(F)(F)F)ccc1Cl`, the activity change, negative = inhibition was -16%.

`CCOc1ccccc1C(=O)NCc1ccc2c(c1)CCN2C(=O)c1ccc(F)cc1`: the activity change, negative = inhibition is -20.6%.

As for `CCOC(=O)c1cc(-c2ccccc2)n(-c2cccc(C(=O)Nc3cc(OC)cc(OC)c3)c2)c1C`, the activity change, negative = inhibition was -24.9%.

Turning to `CC(C)Oc1ccc(NC(=O)c2cc3ccccc3o2)cc1`, the activity change, negative = inhibition was -61.7% (active).

For `Cc1nn(-c2nc(-c3ccccc3)cc(C(F)(F)F)n2)c(C)c1Cl`, the activity change, negative = inhibition was 5.82%.

Consider `COCCN(Cc1ccccc1)C(=O)Cc1ccc(S(=O)(=O)N2CCOCC2)s1`, for which the activity change, negative = inhibition is -46% (active).

In the case of `Cc1ccc(N(C)C(=O)C2CCN(S(=O)(=O)c3ccc4c(c3)CCCN4C(=O)C3CCC3)CC2)cc1`, the activity change, negative = inhibition was 10.1%.

On to `COc1ccccc1NC(=O)CN1C(=O)c2ccccc2Sc2ccc(C(=O)N3CCCC3)cc21`, for which the activity change, negative = inhibition is 9.27%.

For the compound `CCC(=O)N1CCc2cc(S(=O)(=O)NC(Cc3ccccc3)C(=O)NCc3ccccc3)ccc21` (stereo unspecified), the activity change, negative = inhibition was -62% (active).

In the case of `Cc1ccc(CSc2nc3[nH]ncc3c(=O)[nH]2)cc1`, the activity change, negative = inhibition was -7.82%.

For `Cc1cccc(C(CC(=O)NCC2(c3ccccc3)CCCC2)c2ccccc2)c1O` (stereo unspecified), the activity change, negative = inhibition was -31% (active).

On to `CCCS(=O)(=O)N1CCCC(C(=O)NCc2ccco2)C1` (stereo unspecified), for which the activity change, negative = inhibition was 6.64%.
